# From PubChem BioAssay
# Sampled rows, rich in hits. Any-hit rate of the full collection: about 2.8%.
# KDM5B inhibitor: Primary screen for KDM5B Histone Demethylases FDH-coupled qHTS; Lysine-specific demethylase 5B (Homo sapiens), Q9UGL1; KDM5B demethylase, FDH-coupled NADH fluorescence (FDH is formaldehyde dehydrogenase); Potency, µM (doses to about 57.7 µM), hits mostly inhibitors; actives 2.6% (n = 220,000); active = well fitted inhibition curve with a large enough effect; inconclusive = small, poorly fitted or top-dose-only effect; inactive = no such curve, though single readings can be large or run the other way; note: potency is the fitted concentration of half-maximal effect; 0% is about no effect; nearly all actives have a fitted effect of over 70% in size
#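 Coupled FDH/NAD⁺ fluorescence readout. KDM5BΔAP 200 nM final; compound titration, 10 min RT preincubation; substrate mix 12.5 µM H3K4me3, 25 µM 2-OG, 50 µM Fe(II), 100 µM ascorbate, 0.25 mM NAD⁺, 0.25 U/mL FDH; ΔRFU over 30 min.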
# IP6K1 inh: Primary qHTS assay for small molecule inhibitors of Inositol hexaphosphate kinase 1 (IP6K1); IP6K1 kinase, ADP-Glo luminescence, 2 h; hits give low values; activity change, % (series mostly up to about 58 µM); actives 0.81% (n = 140,000); AID 1645851, 2021; in the data active = activity change below about -25%; note: % is set by controls: 0 for no effect and ±100 for the full control effect
# Target sequence (Q92551 whole entry, looked up): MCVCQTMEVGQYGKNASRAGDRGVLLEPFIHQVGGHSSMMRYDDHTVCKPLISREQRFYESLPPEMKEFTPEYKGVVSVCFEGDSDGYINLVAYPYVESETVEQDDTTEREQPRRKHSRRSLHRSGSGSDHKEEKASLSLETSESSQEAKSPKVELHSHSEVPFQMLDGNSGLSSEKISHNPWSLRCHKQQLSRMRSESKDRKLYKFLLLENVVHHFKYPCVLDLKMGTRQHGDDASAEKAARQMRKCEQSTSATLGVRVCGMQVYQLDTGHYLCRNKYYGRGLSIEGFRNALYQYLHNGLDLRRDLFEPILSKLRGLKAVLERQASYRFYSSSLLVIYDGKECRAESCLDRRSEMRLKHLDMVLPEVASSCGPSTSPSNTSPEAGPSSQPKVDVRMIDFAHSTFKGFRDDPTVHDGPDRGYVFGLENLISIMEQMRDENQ
#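 ADP-Glo luminescence measures ADP made by human IP6K1 during a 2 h RT reaction with ATP/IP6 (mix at 1.3 mM/130 uM); top library doses 57.5 and 19.1 uM final.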
# Active calls of the source: *; i = inactive; ? = inconclusive; nt = not tested or not shown.
SMILES,KDM5B inhibitor,IP6K1 inh
COc1ccc2nc(NC(=O)c3nc(S(=O)(=O)Cc4ccccc4)ncc3Cl)sc2c1,i,-3
Cc1cc2c(-c3ccccc3)nc(-c3c(C)noc3C)cc2[nH]1,i,-20
O=C(COc1ccc([N+](=O)[O-])cc1)Nc1ccc2oc(-c3ccc4ccccc4c3)nc2c1,i,nt
CN(c1cc(=O)c2ccnc(-c3ccc(F)c(Cl)c3)c2o1)C1CCOCC1,35µM*,-1
COc1ccccc1-c1ncc2c(n1)OCCN(Cc1ccc(F)cc1F)C2=O,35µM*,9
COc1cc(OC)cc(C(=O)N2CCC3(CC2)N=C(c2ccc(Cl)cc2)NO3)c1,?,-12
COc1ccc(C(=O)N2CCC(Cc3nc(-c4ccccc4)no3)CC2)cc1OC,i,-14
N#Cc1ccc(CN2CCC3(CC2)COc2ccccc2C(=O)N3)cc1,i,16
COc1ccc(OCC(O)CN2CCC(=O)N(C/C=C/c3ccccc3)CCc3ccccc32)cc1 (stereo not drawn),nt,-5
COC(=O)[C@@H]1Cc2c([nH]c3ccccc23)[C@H]2C[C@@H](NCCO)C[C@@H](c3ccccc3F)N21,28µM*,-7
COCC1CN(C2CCC2)CC12CCN(C(=O)COc1ccc(F)cc1)CC2 (stereo not drawn),10µM*,5
COc1ccc(-c2ccc3ncc(Nc4cccnc4OC)n3n2)cc1OC,22µM*,-20
CCc1ccc(C(=O)COC(=O)c2ccc(S(=O)(=O)NCc3ccco3)cc2)cc1,i,nt
Cc1ccccc1NC(=O)CSc1nc(=O)[nH]c2c1CCCC2,i,nt
Cc1ccc(C)c(NC(=O)C23CCC(=O)N2c2ccccc2C(=O)N3Cc2ccccc2)c1 (stereo not drawn),i,nt
O=C1c2cc(N3CCOCC3)nc(-c3cccnc3)c2CN1c1ccccc1,40µM*,7
N#CCC(=O)Nc1ccc(C(=O)OCc2ccc(Br)cc2F)cc1,i,nt
Cc1nc(CN2CC3(CCN(C)C3)c3cc(C(=O)NCCc4ccccc4)ccc32)cs1 (stereo not drawn),28µM*,0
COc1ccc(NC(=O)c2ccc3c(c2)NC(C)(CNc2ccccc2)CO3)cc1OC (stereo not drawn),35µM*,1
Cc1nc2cc(F)cc(C(=O)NCC(C)N(C)c3ccccc3)c2nc1C (stereo not drawn),i,nt
COc1ccc(Cl)cc1C(=O)N1CCc2c(nc3cc(-c4ccccc4)[nH]n3c2=O)C1,?,14
COc1cccc2cc(-c3csc(-c4ccc(F)cc4)n3)c(=O)oc12,i,nt
CSCC[C@@H]1NC(=O)c2cc(NC(=O)c3ccc(-n4cnnn4)cc3)ccc2NC1=O,i,-4
C=CCNC(=O)c1cnn2cc(C)ccc12,40µM*,6
CCCCNC(=O)N1CCc2c(c3cc(F)ccc3n2C)C1,?,-6
SMILES,KDM5B inhibitor,IP6K1 inh
CCCC(C)N1CC2(CCN(C(=O)c3ccc(C(C)=O)s3)CC2)OC1=O (stereo not drawn),i,5
O=C(COc1ccc(F)cc1)NCc1ccc2c(c1)CCN2C(=O)c1ccc(F)cc1,?,-14
O=C(Nc1ncc(-c2cccc(F)c2)c2c1OCC2)c1ccc(Cl)cc1,?,-17
COc1cc(NC(=O)c2cccc(OCC3CCCO3)c2)c(OC)cc1NC(=O)c1ccccc1 (stereo not drawn),i,nt
COc1cc2c(cc1OC)C(C[C@H]1CN(C(=O)N3CCOCC3)CC[C@H]1CC(=O)O)=NCC2,i,4
Cc1cn2nc(C(=O)Nc3ccc(F)cc3)cc2c(N(C)Cc2ccccc2)n1,25µM*,15
O=C1CC2(CCN(CC3CCCCC3)CC2)Oc2cc(Cl)ccc21,i,-1
Cc1noc(C)c1-c1cnc(Nc2ccc(CN3CCN(C)CC3)cc2)c2c1CCO2,25µM*,10
COc1ccc(C(=O)N[C@H]2C[C@H]3C(=O)Nc4ccccc4C(=O)N3C2)cc1,i,-6
Cc1cccc(CC(=O)N2CCCn3cc(-c4cccc(C#N)c4)nc32)c1,?,2
O=C(C1CCC1)N1CCC2(CC1)CC(Cc1nc(-c3cnccn3)no1)CCO2 (stereo not drawn),nt,3
COc1ccc(Nc2sc(C(=O)c3ccc(Cl)cc3)c(N)c2C(N)=O)cc1,i,nt
O=S(=O)(c1ccc(-c2cc(C(F)(F)F)on2)s1)N1CCN(c2ccccc2)CC1,i,39
O=C(NCCOc1ccccc1)c1nc2c(o1)CCN(Cc1ccc3[nH]ccc3c1)CC2,40µM*,3
COc1ccccc1-c1cccc(COc2ccc3c(cnn3CC[S+](C)(=O)[O-])c2)c1,?,5
OCC1(Cc2ccccc2F)CCCN(c2nccc(C(F)(F)F)n2)C1 (stereo not drawn),25µM*,-5
COc1cc(C2C3=C(CC(C)(C)CC3=O)OC3=C2C(=O)CC(C)(C)C3)ccc1OCC(=O)OC(C)C,i,nt
COc1cccc(-c2nc(-c3c(C)noc3C)cc3c2cc(C)n3C)c1OC,35µM*,-4
